This is part of a sample that, as a whole, favours compounds with a hit. Of some 83,000 tested, about 20% had one in any assay.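 Method: cells in 96-well plates; compound added at one concentration; 48 h incubation; percent growth measured; values under 10 scored active.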 Calls of active or inactive are those of the source.

Data on 14 compounds can be found in PubChem BioAssay (NCI).

The test concerns HL-60(TB) leukemia. Put plainly: NCI-60 one-dose screen, 48 h (100 = growth as untreated, 0 = no growth, -100 = all killed). The settings on record: 10 µM unless noted.
On to `COc1cc(OC)c(/C=C/S(=O)(=O)Cc2ccc(OC)c(NCC(=O)O)c2)c(OC)c1`, for which the growth is -32% (active).

Turning to `C1=Cc2ccccc2N(c2nnc(-c3ccccc3)o2)c2ccccc21`, the growth was 86.8% (inactive).

For the compound `COc1cc(OCc2cccc(-c3ccc(C(O)c4nccs4)cc3)c2C)cc(OC)c1C=O` (centres undefined), the growth is 43.5% (inactive).

For `Cc1ccc(/C=C2/C(=O)Nc3cc(Cl)c(-c4csc(N)n4)cc32)cc1`, the growth was 22.2% (inactive).

Consider `COC(=O)c1oc2c(C(C)=O)c(OCCCN(C)C)ccc2c1C`, for which the growth was 75.3% (inactive).

As to `CCCCC1=C(Br)C(=O)c2ncccc2C1=O`, the growth was 83.3% (inactive).

For `CC(C)=CCNc1ncnc2c1ncn2C1OC(CO)C(O)C1O` (centres undefined), the growth is -40.7% [1 mM] (active).

Take `COC12C=C/C(=C(/C(=O)OCc3csc(SC)n3)C(=O)CCCCCCCCC3(OC)C=C/C(=C(/C(=O)OCc4cnc(SC)s4)C(=O)CCCCCCCC1)O3)O2` (centres undefined): the growth is 6.46% (active).

As to `O[C@H]1CO[C@H]2[C@@H]1OC[C@@H]2Oc1ccc(Nc2ccnc(Nc3ccc(O[C@H]4CO[C@H]5[C@@H]4OC[C@@H]5O)c(Cl)c3)n2)cc1Cl`, the growth was -7.8% (active).

Consider `CCOC(=O)c1c(Cl)c2c(n1Cc1ccc(OC)cc1)-c1oncc1CCC2`, for which the growth is 78.9% (inactive).

For the compound `CCCCN(CCC#N)C(N)=O`, the growth was 99.6% (inactive).

Consider `CCN(CC)CCCNc1cc(OC)cc2nc3cc(Cl)ccc3nc12`, for which the growth was -9.05% (active).

Consider `O=C1/C(=C\c2ccc(Cl)cc2)CN(C(=S)Nc2ccccc2)C/C1=C\c1ccc(Cl)cc1`, for which the growth is -15.4% (active).

Consider `CCOc1ccc(-n2nc(C(=O)NCc3ccccc3OC)nc2-c2cc(OC)c(OC)c(OC)c2)cc1`, for which the growth is 19.1% (inactive).
